Growth data for 14 compounds are collected here from PubChem BioAssay (NCI).

Among the test systems are T-47D breast; BT-549 breast; MDA-MB-435 melanoma; SW-620 colon; MCF7 breast; HCT-116 colon; HCC-2998 colon; KM12 colon.
Holding throughout (assay): NCI-60 one-dose screen, 48 h (100 = growth as untreated, 0 = no growth, -100 = all killed)
What all share (conditions): 10 µM unless noted

SMILES strings stand for the structures. About 83,000 compounds went through this panel and 20% of them were active in at least one assay; those are over-represented in the sample as a whole.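 Activity criterion: percent growth below 10, measured after cells in 96-well plates were exposed to a single compound concentration for 48 hours.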 Values without a mark were called inactive. Activity calls are given as the source filed them.

In the case of `COc1ccc(/C=N/NC(N)=S)c(OC)n1`, the growth in the assay on T-47D breast was 80%; in the assay with BT-549 breast it was 102%; in the assay on MDA-MB-435 melanoma, 101%; in the assay with SW-620 colon, 108%; in the assay on MCF7 breast, 93.6%; with HCT-116 colon, 99.2%. The growth with HCC-2998 colon was 115%; with KM12 colon, 102%.
`CN1C2CCC1/C(=C\c1ccc(F)cc1)C(=O)/C2=C/c1ccc(F)cc1`: the growth is 41.2% in the assay with T-47D breast; 39.6% in the assay on BT-549 breast; 31.3% in the assay on MDA-MB-435 melanoma; 38.2% in the assay on SW-620 colon; 24.5% in the assay on MCF7 breast; 9.46% (active) in the assay on HCT-116 colon. For the same compound, the growth in the assay with HCC-2998 colon was 82.6%; in the assay on KM12 colon, 31.3%.
In the case of `CO[C@H](C(=O)[C@@H](O)[C@@H](C)O)[C@@H]1Cc2cc3cc(O[C@H]4C[C@@H](O[C@H]5C[C@@H](O)[C@H](O)C(C)O5)[C@H](O)C(C)O4)c(C)c(O)c3c(O)c2C(=O)[C@H]1O[C@H]1C[C@@H](O[C@H]2C[C@@H](O[C@H]3C[C@](C)(O)C(=O)C(C)O3)[C@@H](O)C(C)O2)[C@H](O)C(C)O1` (some centres not stated), the growth in the assay with T-47D breast was -8.49% (active); with BT-549 breast, -24.5% (active); in the assay on MDA-MB-435 melanoma, -41.3% (active); with SW-620 colon it was 8.29% (active); in the assay on MCF7 breast it was 6.66% (active); in the assay on HCT-116 colon it was 4.55% (active). The growth was -9.52% (active) in the assay on HCC-2998 colon and 1.23% (active) with KM12 colon.
As to `Oc1c(C(Nc2cccc3ccccc23)c2ccccc2)ccc2cccnc12` (configuration not stated), the growth in the assay on T-47D breast was 49.1%; in the assay on BT-549 breast it was -16.1% (active); with MDA-MB-435 melanoma it was 42.3%; with SW-620 colon, 37.6%; with MCF7 breast, 25.8%; in the assay with HCT-116 colon it was 15.6%. Besides, the growth in the assay with HCC-2998 colon is 27.5%; in the assay on KM12 colon, 36%.
For `N/C(=N\O)c1ncc(-c2ccc(C(F)(F)F)cc2)c(NC2CCCCCC2)n1`, the growth with T-47D breast is -57.3% [100 µM] (active); with BT-549 breast, -93.2% [100 µM] (active); in the assay on MDA-MB-435 melanoma it was -84.2% [100 µM] (active); with SW-620 colon, -67.4% [100 µM] (active); with MCF7 breast it was -92.8% [100 µM] (active); in the assay with HCT-116 colon, -95.8% [100 µM] (active). For the same compound, the growth with HCC-2998 colon is -95.6% [100 µM] (active); in the assay on KM12 colon, -90.1% [100 µM] (active).
`CN1C(=O)N(C)C2C1NN=c1s/c(=C\c3ccsc3)c(=O)n12` (configuration not stated): the growth was 44.3% in the assay on T-47D breast; 37% in the assay with BT-549 breast; -3.38% (active) with MDA-MB-435 melanoma; 26.6% in the assay on SW-620 colon; 15.2% with MCF7 breast; 18.5% with HCT-116 colon. Further, the growth with HCC-2998 colon is 73.7%; with KM12 colon, 18.9%.
With `C#CCO[C@H]1CC[C@H](OCC#C)[C@@H]2[C@H]1[C@H]1C[C@@H]3[C@@]4(C)CCC[C@@](C)(C(=O)OC)[C@@H]4CC[C@@]23C=C1C(C)C`, the growth with T-47D breast was 94.6%; in the assay with BT-549 breast, 106%; in the assay with MDA-MB-435 melanoma, 106%; in the assay with SW-620 colon it was 103%; with MCF7 breast, 90.5%; in the assay with HCT-116 colon, 70.4%. Moreover, the growth with HCC-2998 colon is 94.6%; in the assay with KM12 colon, 78%.
Regarding `COc1cccc(/C(C)=N/NC(=O)CSc2nc3ccccc3c(=O)n2CCc2ccc(S(N)(=O)=O)cc2)c1`, the growth with T-47D breast is 40%; in the assay with BT-549 breast, 62.9%; in the assay with MDA-MB-435 melanoma, 38.4%; in the assay with SW-620 colon it was 30.7%; in the assay with MCF7 breast it was 20.5%; with HCT-116 colon it was -50.5% (active). Moreover, the growth with HCC-2998 colon was 69.1%; in the assay on KM12 colon, 14%.
As for `CN(C)c1nc(-c2cccs2)n2nc(-c3ccco3)cc2n1`, the growth with T-47D breast is 53.5%; in the assay on BT-549 breast it was 94%; with MDA-MB-435 melanoma, 104%; with SW-620 colon it was 96.7%; in the assay on MCF7 breast it was 36.3%; with HCT-116 colon, 91.4%. In addition, the growth is 93.9% with HCC-2998 colon and 81.4% in the assay on KM12 colon.
For `O=C1CCCN1C(O)CCN(Cc1ccccc1)Cc1ccc(Cl)cc1` (configuration not stated), the growth was 99.6% in the assay on T-47D breast; 105% in the assay on BT-549 breast; 103% in the assay with MDA-MB-435 melanoma; 100% in the assay on SW-620 colon; 94.1% in the assay on MCF7 breast; 96.7% with HCT-116 colon. Also, the growth in the assay with HCC-2998 colon is 108%; in the assay with KM12 colon, 105%.
On to `c1cc(C2CCCCC2)ccc1-c1cnc2nonc2n1`, for which the growth in the assay with T-47D breast was 20.7%; in the assay with BT-549 breast, 9.82% (active); in the assay with MDA-MB-435 melanoma, -28.4% (active); in the assay with SW-620 colon it was 22%; in the assay on MCF7 breast, 7.11% (active); with HCT-116 colon, 4.27% (active). Moreover, the growth in the assay on HCC-2998 colon is 8.72% (active); in the assay on KM12 colon, 14.2%.
With `COc1ccc(-c2nc3ccccc3n3cccc23)cc1`, the growth in the assay on T-47D breast was 107%; in the assay on BT-549 breast it was 95.4%; with MDA-MB-435 melanoma, 126%; in the assay on SW-620 colon, 101%; in the assay on MCF7 breast it was 81.9%; in the assay on HCT-116 colon it was 92%. The values for the growth with HCC-2998 colon and in the assay with KM12 colon were 110% and 99%, respectively.
As to `CC(C)CCSc1nc(-c2ccc(F)cc2)c(C#N)c(N2CCN(C)CC2)n1`, the growth is 68.3% in the assay on T-47D breast; 89% in the assay with BT-549 breast; 93.6% with MDA-MB-435 melanoma; 90.2% in the assay on SW-620 colon; 83.9% with MCF7 breast; 79% in the assay on HCT-116 colon. The figures for the growth with HCC-2998 colon and with KM12 colon were 97.2% and 91.7%, respectively.
For the compound `O=[N+]([O-])c1ccc(SSc2ccc([N+](=O)[O-])cc2Cl)c(Cl)c1`, the growth was 70.6% with T-47D breast; 97.4% in the assay with BT-549 breast; 113% with MDA-MB-435 melanoma; 97.6% in the assay on SW-620 colon; 77.3% in the assay on MCF7 breast; 91.1% in the assay on HCT-116 colon. Moreover, the growth with HCC-2998 colon is 106%; with KM12 colon, 98%.
